The values that follow come from PubChem BioAssay AID1508600 (Functional Genomics Laboratory (NCATS/FGL), 2020).

The whole screen tested about 53,000 sequences, of which about 3,700 (7%) were called active.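 Rule for the calls: active = gene knockdowns whose robust z-score for IL-1 alpha signal is at least 2 or at most -2, so actives lie on both sides; inactive = the rest.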 The full list was thinned out, with actives kept by preference.

A short description of the assay: Components of the Cytosolic LPS Sensing Pathway: Gene Identification via Genome-wide siRNA Screen.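 Note: robust z of the log signal after scaling to non-targeting control siRNA wells of the plate.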 The settings on record: RAW264.7 macrophages, IL-1a HTRF, actives lie on both sides, screened at 100 nM (by protocol), cells primed 5 h with Pam3CSK4 first. The essentials:
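Using IL-1a HTRF as read-out, the screen measured release from RAW264.7 cells after 48h siRNA knockdown (100 nM), 5 h Pam3CSK4 priming and 24 h cytosolic LipidA. Values were expressed relative to negative-control wells as robust z-scores.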
In the case of GGAUGAGCUGAGGAAAUCCTT against Psd2, the z-score was -0.535 (inactive). The same measure for GGACUUUGUACAUUGUUUUTT against Actb: 2.2 (active); for GCAGACAGAAGAACACCAGTT against 1700024G13Rik: -0.177 (inactive); for GGAAAUCAGCUGAAUUACUTT against Dicer1: 1.07 (inactive). Consider “CGGUGAUAACAGACAUUAATT against Aldh8a1”, for which the z-score was -0.561 (inactive). As for GGACUAUUCACACUAAGUCTT against Them5, the figure is -0.214 (inactive). On to CGAUGCUGUGGAACUGCACTT against Ptgfrn, for which the z-score is 0.417 (inactive). Take GGUAUUGAGUGAUAACUACTT against Klhdc7a: the z-score is 1.29 (inactive).

For CCUGACGAUCAAAUCACUGTT against Mvb12a, the z-score was 0.0387 (inactive). As for GGCUAUGUAGAUGGUUUUGTT against B830017H08Rik, the figure is 2.65 (active). In the case of GGCGAGUCUACGUGACACUTT against Arrb1, the z-score is 0.701 (inactive). The same measure for GGUUAUUCUGGUACAGGUUTT against Fndc3a: 0.191 (inactive). The same measure for GCCACCAUUAAAAGACUGATT against Gdnf: 0.737 (inactive); for GGAUGAGAACAACUCUGCUTT against Lrtm2: 0.439 (inactive); for GCCUUUCUUCAGUGUUCACTT against Gm128: 0.498 (inactive). The same measure for GGCCAGGUAUAAAUAUAUATT against Dusp8: 4.51 (active).

As to CCAAAUUGCUGACUUAUUCTT against Ccna2, the z-score is 0.794 (inactive). The same measure for CCAUUUUUCCUACGUGGGUTT against Zfand2a: 0.449 (inactive); for GGGAGUUGGUGGAAUGCUUTT against Ech1: -0.221 (inactive). Regarding GGCAUGCCUGUUGCUAUGATT against Cyp3a44, the z-score was 0.182 (inactive). As for GGAGGGUCGGCUUAUAAUUTT against Adam6b, the figure is 2.16 (active); as for GCUAAUGGUCCAUUGAUAUTT against Btn2a2, 0.229 (inactive); as for GGGCAUCAGCUAUUAAAGATT against Tpmt, 0.488 (inactive).

Regarding GCUAGCUGUUGUAAAAGAATT against Gm4841, the z-score was -0.507 (inactive).

GCAGCUAAGAAGACCACUATT against Zfp185: the z-score is 2.15 (active). For the sequence AAUUGAAGACUGUAAAUACTT against Sst, the z-score was 1.83 (inactive). Turning to GCGCACACCCUACUUGAUUTT against Pcdh20, the z-score was 1.08 (inactive). The same measure for GGAAAAUUGGACCAAUUUCTT against Ric3: -0.339 (inactive); for GGUUCAAGGAUGAAUUAGATT against Trappc6b: -2.03 (active).

With “GGUAUUUUGACCGAAUCAATT against Add3”, the z-score is -0.294 (inactive). As for GGAAAUAAGCAGCGCAUGCTT against Ippk, the figure is -1.27 (inactive); as for GCAAUGUGACCAAGACAAUTT against Prelid1, 0.739 (inactive). For the sequence GGAAUGGGAUUACACCUACTT against Mymk, the z-score was 2.67 (active). The same measure for GGUUAUCCAGAGAGUGCAUTT against Arl4d: 1.01 (inactive); for GGUUGAUUCUUAAAUUGUGTT against Slc6a5: 0.331 (inactive); for GGCUGGUGGAUAAUGAUUGTT against Tmem50b: 2.18 (active). On to GCUUUUUGACUACGUAGCCTT against Hkdc1, for which the z-score is 0.0141 (inactive). As for GGACAUGGAGAAAAAGUACTT against Styk1, the figure is 0.547 (inactive). As for “CCUAUGGUAGAAAAAUACUTT against Fundc1”, the figure is -0.252 (inactive); as for GGACAUUUCUAUGUCUUUGTT against Cpt2, 3.35 (active); as for GGACUCAGAAGAAAUGGACTT against Osbpl6, 0.109 (inactive).

In the case of CCCUGAAACCUCGGUGUUUTT against Vmac, the z-score is 1.34 (inactive).

Consider GGAUUUAAAUCACCUGUAATT against Tdpoz1, for which the z-score is -0.864 (inactive). The same measure for GGGAGCAAAUUAGAGAAAUTT against Gsk3b: 0.884 (inactive). Consider GCGAUAAGCAGAAUGGCAGTT against 8030462N17Rik, for which the z-score was -0.9 (inactive).

For the sequence GGAGCACAGAAAACACAAGTT against Ncan, the z-score is 3.41 (active).

Consider CCAAUGAGAGUUCUAUGAUTT against Cxxc4, for which the z-score is -0.192 (inactive). As for “UUCACUGUAAGAAUUGUCUTT against Vmn1r93”, the figure is -2.11 (active); as for CGUACAUCGUCGAGAUUUUTT against Rims1, 0.839 (inactive); as for GGAUGACUCUAUCUUUCUATT against Igfbp4, 0.892 (inactive). As for GGACCUGAAUUCCACUCCUTT against Socs1, the figure is -0.147 (inactive). The same measure for GCAGAGGAGUUUUCAAUUUTT against Il17rb: 0.997 (inactive); for GGUUGUUAGAGAUUUGACCTT against Kctd12: -0.208 (inactive). GGCUCUUUGUUCAGUUUUUTT against Fxyd3: the z-score is 2.52 (active).

On to GGAAGAAAAUCUUGAAGCATT against Ddx51, for which the z-score is -0.232 (inactive). As for GGGCAUGCAAUGUUCAUGCTT against Rho, the figure is 0.095 (inactive); as for GGAUGUGGGUGGAUAUCAUTT against Sit1, 0.145 (inactive); as for GGUGGAAUGAGGAAACAACTT against Cck, -0.945 (inactive). The same measure for GCUAGUAUUCUAAGAUCUUTT against Mpp6: 2.25 (active); for GGAGGAAGAGAUUUUAAACTT against Rps8: 0.158 (inactive). As for GGCAUCCACACAGAACAAGTT against Zfp467, the figure is -0.287 (inactive); as for CGUUGUCAAAAGGACCCAUTT against Pvr, -0.766 (inactive). Regarding GGUAAAAGUGGGUAGGAAATT against Ptprh, the z-score was 0.595 (inactive). As for GUCUCAAGUGGACUGUGAGTT against Klk1b4, the figure is -2.83 (active). In the case of CUCACAAGUCAAAGCCUACTT against Zfp182, the z-score is 0.121 (inactive). As for GAAGGGACUUCAAAGUUGATT against Ndufb10, the figure is 3.3 (active); as for CGGUUAGACAGUGCACCAATT against Dnm1, 0.4 (inactive). As for CCAACCAGACUUAUUUAAUTT against Zfp37, the figure is 1.61 (inactive); as for GGACAAAGAAAAAGAUUCCTT against Stxbp6, -0.169 (inactive).
